In PubChem BioAssay one finds inhibition data, which are given here for 16 compounds.

SMILES strings stand for the structures. The source made the active and inactive calls.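 Rule for the calls: active = mean inhibition above 46.5%, the solvent-only control mean plus 3 SD; inactive = the rest.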

The assay deals with Nuclear receptor coactivator 2 (Homo sapiens) (UniProt Q15596). Put plainly: SRC2 coactivator transcriptional activity inhibitors, confirmation, cell-based, luminescence, HEK293, triplicate (AID 652008).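 Note: 0% = DMSO-treated cells and 100% = Gossypol at 36 µM.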 The settings on record: HEK293 GAL4-SRC2 luciferase reporter, at 8.9 µM, active compounds read high.
Nuclear receptor coactivator 2 (Homo sapiens), sequence (Q15596 whole entry, looked up, the tested form may be a part): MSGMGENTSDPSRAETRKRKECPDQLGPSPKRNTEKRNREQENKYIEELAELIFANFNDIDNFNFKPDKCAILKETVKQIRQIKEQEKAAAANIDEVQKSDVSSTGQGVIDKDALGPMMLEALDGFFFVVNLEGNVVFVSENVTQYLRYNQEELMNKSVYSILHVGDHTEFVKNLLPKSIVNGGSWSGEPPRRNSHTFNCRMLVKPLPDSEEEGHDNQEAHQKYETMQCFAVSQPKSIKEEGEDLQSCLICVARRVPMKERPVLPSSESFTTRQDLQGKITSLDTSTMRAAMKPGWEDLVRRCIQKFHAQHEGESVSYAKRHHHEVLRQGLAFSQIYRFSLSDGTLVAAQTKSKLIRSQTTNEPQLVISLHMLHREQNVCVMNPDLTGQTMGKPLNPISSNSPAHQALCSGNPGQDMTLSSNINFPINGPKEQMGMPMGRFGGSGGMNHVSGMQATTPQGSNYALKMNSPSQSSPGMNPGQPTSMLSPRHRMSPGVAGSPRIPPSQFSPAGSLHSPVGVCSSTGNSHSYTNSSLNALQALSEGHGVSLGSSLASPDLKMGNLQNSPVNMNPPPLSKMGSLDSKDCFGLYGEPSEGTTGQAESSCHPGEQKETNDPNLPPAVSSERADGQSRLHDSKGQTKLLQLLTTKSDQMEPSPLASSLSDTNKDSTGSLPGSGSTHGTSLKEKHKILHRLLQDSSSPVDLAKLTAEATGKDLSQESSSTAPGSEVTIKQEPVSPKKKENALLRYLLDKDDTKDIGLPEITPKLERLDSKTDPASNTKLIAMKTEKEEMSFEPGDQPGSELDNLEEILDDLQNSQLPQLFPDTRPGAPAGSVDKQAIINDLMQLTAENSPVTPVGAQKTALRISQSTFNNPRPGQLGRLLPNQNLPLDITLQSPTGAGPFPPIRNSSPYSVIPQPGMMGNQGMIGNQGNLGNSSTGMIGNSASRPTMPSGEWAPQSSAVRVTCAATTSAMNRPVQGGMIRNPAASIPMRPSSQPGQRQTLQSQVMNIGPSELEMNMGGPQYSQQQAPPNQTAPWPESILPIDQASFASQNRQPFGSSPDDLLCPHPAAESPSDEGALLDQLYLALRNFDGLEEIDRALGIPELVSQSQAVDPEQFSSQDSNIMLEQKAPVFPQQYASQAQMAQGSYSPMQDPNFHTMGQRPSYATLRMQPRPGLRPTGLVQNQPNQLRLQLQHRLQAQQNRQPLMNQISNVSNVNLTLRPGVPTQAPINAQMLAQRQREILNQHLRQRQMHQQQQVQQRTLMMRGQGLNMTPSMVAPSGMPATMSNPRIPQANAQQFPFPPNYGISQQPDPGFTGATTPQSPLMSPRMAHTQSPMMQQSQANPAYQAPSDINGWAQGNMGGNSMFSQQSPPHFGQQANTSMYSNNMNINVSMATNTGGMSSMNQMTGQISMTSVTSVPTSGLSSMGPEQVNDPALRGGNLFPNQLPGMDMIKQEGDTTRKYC
On to `COc1cc(OC)cc(C2=Cc3ccc(OC)cc3C(CC(C)=O)N2c2ccc(C#CC3(O)CCCCC3)cc2)c1` (stereo unspecified), for which the inhibition was 19.6% (inactive).
As for `CN(C)Cc1ccc(-c2nc3cccc4c3n2CCNC4=O)cc1`, the figure is 6.56% (inactive); as for `O=c1c2ccccc2sn1-c1ccccc1`, -17.8% (inactive).
The result for `CCc1sc(NC(=O)CN2CCOCC2)nc1-c1ccccc1` reads -0.93% (inactive); that for `CC(=O)Nc1cc(=O)c2cccnc2[nH]1`, -9.24% (inactive).
As for `O=C(O)CCC(=O)Nc1ccc(C(=O)OC2CCCCC2)cc1`, the inhibition was 29.4% (inactive).
The result for `COc1cc(CNc2ccc3[nH]c(=O)[nH]c3c2)cc(Br)c1OCc1ccc(F)cc1` reads 29.9% (inactive); that for `N#Cc1c(NC(=O)CSc2ncn[nH]2)sc2c1CCCC2`, 88.2% (active).
As for `Fc1ccc(CNC2CCN(Cc3ccccc3)CC2)cc1`, the figure is -3.44% (inactive); as for `CCn1c(Cl)c(C=O)s/c1=N\S(=O)(=O)c1ccccc1`, 16% (inactive); as for `Cc1ccc(Nc2nc(N)nc(CN3CCN(Cc4ccc5c(c4)OCO5)CC3)n2)cc1`, -18.2% (inactive).
The result for `CC(=O)Nc1cccc(NC(=O)CSc2nc(C3CC3)nc3ccccc23)c1` reads 27.2% (inactive); that for `CN(Cc1ccc(OC(F)F)cc1)C(=O)c1ccc(S(=O)(=O)N(C)c2ccccc2)cc1`, -12.8% (inactive); that for `O=C(CCCN1C(=O)/C(=C/c2ccccc2Cl)SC1=S)NNC(=O)c1cccnc1`, 29.9% (inactive).
`O=C(CCc1ccncc1)N1CCCC(Nc2ccc(F)c(F)c2)C1` (stereo unspecified): the inhibition is -7.87% (inactive).
The result for `CN(Cc1ccccc1)S(=O)(=O)c1ccc(Cl)c(C(=O)NCCCN2CCOCC2)c1` reads 5.69% (inactive).
